PubChem BioAssay

experiment: MM1S cell viability effects, profiling panel, calcein-AM fluorescence, 48 h, basal (AID 1165); conditions: higher = more signal;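 also: viability of MM1S multiple myeloma cells under basal unstimulated conditions; test concentration not given here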

Row | Compound | z-score
1 | CCCNC(=O)[C@@]1(Sc2ccc(C)cc2)CC(=O)N(Cc2ccccc2Cl)[C@@H]1c1ccc(CO)cc1I | -1.9
2 | C=CCN1Cc2ccccc2[C@H]2OC(c3ccc(OCCCO)cc3)=N[C@@]2(CCS(=O)(=O)c2ccccc2)C1=O | -1.56
3 | [N-]=[N+]=Nc1ccccc1C[C@]1(C(=O)N2CCOCC2)N=C(c2ccc(OCCCO)cc2)O[C@H]1c1ccccc1N=[N+]=[N-] | -1.77
4 | C[C@]1(C(=O)O)c2ccccc2C(=O)N(Cc2cc(F)cc(C(F)(F)F)c2)[C@H]1c1ccc(CO)cc1 | 0.471
5 | CC(C)c1nc2cc(Br)ccc2c(=O)o1 | 0.345
6 | CN(C)CCCC[C@@H]1NC(=O)[C@H]2C[C@@H](C(=O)O)[C@@H](c3ccc(O)cc3)N2C1=O | -1.24
7 | CN1C(=O)C2C(C3CC3)C=C3CN(Cc4cccc(Cl)c4)[C@@H]([C@@H](O)Cc4ccccc4)C3C2C1=O (stereo partly specified) | -1.81
8 | C=CCC(OC(C)=O)[C@@H]1[C@@H](N(Cc2ccc(-c3cccc(C(F)(F)F)c3)o2)C(=O)c2ccc(-c3ccccc3)cc2)c2cc(OCCCO)ccc2N1C(=O)c1ccc2ccccc2c1 (stereo partly specified) | 0.0723
9 | CCCCC(O)C1C=CC2C(=O)N(c3ccccc3)C(=O)C2N1Nc1ccc(C#N)cc1 (stereo unspecified) | 0.105
10 | NC(=O)N1C(=O)C2C(C1=O)C1C=C(CCCO)C2C(c2ccc(CN3CCCC3)cc2)N1Cc1sc2ccccc2c1Cl (stereo unspecified) | -2.67
11 | CC(C)=CCCC(C)=CC(O)C1C=CC2C(=O)NC(=O)C2N1Nc1ccccn1 (stereo unspecified) | 0.617
12 | Cc1ccc(S[C@]2(C(=O)NCCCN(C)C)CC(=O)N(C3Cc4ccccc4C3)[C@@H]2c2ccc(CO)cc2I)cc1 | -2.64
13 | COc1ccc(C#Cc2ccc3c(c2)[C@]2(C(=O)N3)[C@H](C(=O)O)[C@H]3C(=O)O[C@H](c4ccccc4)[C@H](c4ccccc4)N3[C@@H]2c2ccccc2OCCO)cc1 | -3.32
14 | COc1ccc(CCNC(=O)[C@@H]2c3ccccc3C(=O)N(Cc3ccccc3OC)[C@H]2c2ccc(CO)cc2)cc1 | -0.147
15 | C=CCC(OC(C)=O)[C@@H]1[C@@H](N(Cc2cccc3ccccc23)C(=O)Cc2ccc(OC)cc2)c2cc(OCCCO)ccc2N1C(=O)Cc1ccc2ccccc2c1 (stereo partly specified) | 0.0986
16 | CC(C)(C)OC(=O)CC[C@@]1(C(=O)NCCN2CCOCC2)N=C(c2ccc(OCCCO)cc2)O[C@@H]1c1ccccc1CN=[N+]=[N-] | -0.0725
17 | CC(C)NC(=O)[C@@]1(C)c2ccccc2C(=O)N(Cc2ccccc2)[C@H]1c1ccc(CO)cc1 | 0.579
18 | CN(C)c1ccc(C(O)C2C=CC3C(=O)N(Cc4ccccc4)C(=O)C3N2n2cnnc2)cc1 (stereo unspecified) | 0.0017

Row | Compound | z-score
19 | COc1ccc(C(=O)Nc2ccc(CN3C(=O)[C@@]4(O[C@@H](CCn5cc(CCO)nn5)[C@H]([Si](C)(C)c5ccc(OC)cc5)[C@H]4C)c4ccccc43)cc2)cc1 | -2.68
20 | CC(C)C[C@H]1NC(=O)C([C@@H](C)OCc2ccccc2)NC(=O)[C@@]23C(=O)N[C@@H](Cc4ccccc4)C2[C@H](C)[C@@]2(C)O[C@H]2C3/C=C/C/C=C\CNC1=O (stereo partly specified) | -0.936
21 | COc1ccc([Si](C)(C)[C@@H]2[C@@H](CC(=O)N3CCC[C@H]3CO)O[C@]3(C(=O)N(Cc4cccc(N5CCCCC5=O)c4)c4ccccc43)[C@H]2C)cc1 | -2.81
22 | CO[C@H]1O[C@H](CO)[C@@H](OC(=O)Nc2ccccc2-c2ccccc2)[C@H](OC(=O)Nc2ccccc2)[C@H]1OC(=O)Nc1ccccc1 | -2.76
23 | CCCCC(O)C1C=CC2C(=O)N(c3ccccc3)C(=O)C2N1Nc1ccc([N+](=O)[O-])cc1 (stereo unspecified) | -0.72
24 | C=CCNC(=O)[C@@H]1[C@H]2C(=O)O[C@H](c3ccccc3)[C@H](c3ccccc3)N2[C@H](c2ccc(OCCO)cc2)[C@@]12C(=O)Nc1ccc(C#CC3(O)CCCCCC3)cc12 | -1.29
25 | CN1C(=O)C2C(C1=O)C1C=C(c3ccc(CO)cc3)C2C(C2CC2)N1C (stereo unspecified) | 0.535
26 | COC(=O)[C@@]1(Cc2ccc(F)cc2)[C@H]2c3cc(C(=O)N4CCCC4)n(Cc4ccccn4)c3C[C@H]2CN1C(=O)c1ccccc1 | -0.333
27 | NC(=O)N1C(=O)C2C(C1=O)C1C=C(CCCO)C2C(c2ccc(CN3CCCC3)cc2)N1Cc1cc2c(cc1Br)OCO2 (stereo unspecified) | -0.0321
28 | CCCCN1CC=CC23O[C@@H]4/C=C\CCCOC(=O)C4[C@H]2C(=O)N(C(CO)C(C)C)[C@@H]3C1=O (stereo partly specified) | 0.201
29 | O=C1O[C@H](c2ccccc2)[C@H](c2ccccc2)N2[C@H]1[C@@H](C(=O)N1CCN(c3ncccn3)CC1)[C@]1(C(=O)Nc3ccc(C#CCCO)cc31)[C@H]2c1ccc(O)cc1 | -0.0982
30 | O=C1NC(=O)C2C1C=CC(C(O)c1ccc([N+](=O)[O-])cc1)N2Nc1ccccn1 (stereo unspecified) | -0.492
31 | O=C1C2C=CC(C(O)c3ccc([N+](=O)[O-])cc3)N(Nc3ccccc3F)C2C(=O)N1c1ccccc1 (stereo unspecified) | 0.375
32 | COc1ccc([Si](C)(C)[C@@H]2[C@@H](CC(=O)N(CCO)Cc3ccccc3)O[C@]3(C(=O)N(Cc4ccc(I)cc4)c4ccccc43)[C@H]2C)cc1 | -2.54
33 | CN1C(=O)C2C(C1=O)C1C=C(CCCO)C2C(C2CC2)N1Cc1cccc(OC(F)(F)F)c1 (stereo unspecified) | -0.517
34 | CCOC(=O)C[C@H]1[C@H](OC(=O)c2cc3ccccc3oc2=O)[C@@H](NC(=O)CC(C)C)c2cc(OCCCO)ccc2N1C(=O)Cc1ccc(OC)cc1 | 0.12
35 | NC(=O)N1C(=O)C2C(C1=O)C1C=C(CCCO)C2C(C2CC2)N1Cc1sc2ccccc2c1Cl (stereo unspecified) | -2.97
36 | COCCn1c(C(=O)N(C)C)cc2c1C[C@H]1CN(C(=O)c3ccccc3)[C@@](Cc3ccc(OC)cc3)(C(=O)OC)[C@@H]21 | -0.479
